Results from PubChem BioAssay (NCATS).
Where “and” joins values, the source holds several entries; their conditions need not be identical. Equal values may be shown once. Values without a mark were called inactive. For some assays here: Measured potencies and affinities stand elsewhere. Calls of active or inactive are those of the source.

Columns and labels:
[1] = Ebola virus entry assay, green fluorescence channel
[2] = Ebola virus entry assay, blue channel fluorescence
Wherever efficacy is given: 0% is about no effect.

In the case of Cc1ccc(C(=O)c2cc(O)c(O)c([N+](=O)[O-])c2)cc1, the efficacy [1] is reported as 31.1% and the outcome [2] is reported as “inactive”.

With CS(=O)(=O)CCNCc1ccc(-c2ccc3ncnc(Nc4ccc(OCc5cccc(F)c5)c(Cl)c4)c3c2)o1 the efficacy [1] was 108% and the outcome [2] was “inactive”.

In the case of COCCCOc1cc(C[C@@H](C[C@H](N)[C@@H](O)C[C@H](C(=O)NCC(C)(C)C(N)=O)C(C)C)C(C)C)ccc1OC, the efficacy [1] is reported as 31.8% and the outcome [2] is reported as “inactive”.

With CN1CCN(C2=Nc3cc(Cl)ccc3Nc3ccccc32)CC1 the efficacy [1] was 95.2% and the outcome [2] was “inactive”.

For Cc1ccc(C)c(OCCCC(C)(C)C(=O)O)c1, the efficacy [1] was -13.5% and the outcome [2] was “inactive”.

In the case of O=C(O)COCCN1CCN(C(c2ccccc2)c2ccc(Cl)cc2)CC1 (stereo not given), the efficacy [1] is reported as -24.1% and the outcome [2] is reported as “inactive”.

For NS(=O)(=O)c1cc2c(cc1Cl)NC=NS2(=O)=O, the efficacy [1] was -8.1% and the outcome [2] was “inactive”.

With CC[C@@H](CO)NCCN[C@@H](CC)CO the efficacy [1] was -17.1% and the outcome [2] was “inactive”.

For CC(C)NC[C@@H](O)COc1ccc(CC(N)=O)cc1, the efficacy [1] was -16.3% and the outcome [2] was “inactive”.

With CN/C(=C\[N+](=O)[O-])NCCSCc1ccc(CN(C)C)o1 the efficacy [1] was -12.5% and the outcome [2] was “inactive”.

In the case of CN(C)c1ccc(O)c2c1C[C@H]1C[C@H]3[C@H](N(C)C)C(=O)C(C(N)=O)=C(O)[C@@]3(O)C(=O)C1=C2O, the efficacy [1] is reported as 116% and the outcome [2] is reported as “inactive”.

For Nc1nc2c(ncn2COC(CO)CO)c(=O)[nH]1, the efficacy [1] was -13.6% and the outcome [2] was “inactive”.

In the case of COc1cc(Cc2cnc(N)nc2N)cc(OC)c1OC, the efficacy [1] is reported as -22.6% and the outcome [2] is reported as “inactive”.

With COc1cc2nc(N3CCN(C(=O)C4CCCO4)CC3)nc(N)c2cc1OC (stereo not given) the efficacy [1] was 13% and the outcome [2] was “inactive”.

With Cc1cnc(C(=O)NCCc2ccc(S(=O)(=O)NC(=O)NC3CCCCC3)cc2)cn1 the efficacy [1] was -14.5% and the outcome [2] was “inactive”.

In the case of CN1CCN(CCCN2c3ccccc3Sc3ccc(C(F)(F)F)cc32)CC1, the efficacy [1] is reported as -186% and the AC50 [2] is reported as 7.08 µM (active).

With CCN(CC)CCOC(=O)C1(C2CCCCC2)CCCCC1 the efficacy [1] was 45% and the outcome [2] was “inactive”.

In the case of CC(CN(C)C)CN1c2ccccc2CCc2ccccc21 (stereo not given), the efficacy [1] is reported as 31.5% and the outcome [2] is reported as “inactive”.

In the case of NC(=O)OCC(COC(N)=O)c1ccccc1, the efficacy [1] is reported as -25.6% and the outcome [2] is reported as “inactive”.

In the case of Cc1ccccc1C(OCCN(C)C)c1ccccc1 (stereo not given), the efficacy [1] is reported as 62.3% and the AC50 [2] is reported as 10 µM (active).

For CC1(C)S[C@@H]2[C@H](NC(=O)C(C(=O)O)c3ccccc3)C(=O)N2[C@H]1C(=O)O (stereo not given in full), the efficacy [1] was 26% and the outcome [2] was “inactive”.

In the case of Cc1onc(-c2c(Cl)cccc2Cl)c1C(=O)N[C@@H]1C(=O)N2[C@@H]1SC(C)(C)[C@@H]2C(=O)O, the efficacy [1] is reported as 26.4% and the outcome [2] is reported as “inactive”.

With N[C@@H](C(=O)N[C@@H]1C(=O)N2C(C(=O)O)=C(Cl)CS[C@H]12)c1ccccc1 the efficacy [1] was 26% and the outcome [2] was “inactive”.

For C[C@H]1[C@H](NC(=O)/C(=N/OC(C)(C)C(=O)O)c2csc(N)n2)C(=O)N1S(=O)(=O)O (stereo in doubt), the efficacy [1] was 16.2% and the outcome [2] was “inactive”.

In the case of CCCNCC(O)COc1ccccc1C(=O)CCc1ccccc1 (stereo not given), the efficacy [1] is reported as 86.9% and the AC50 [2] is reported as 11.2 µM (active).

With CC(C)n1c(/C=C/[C@@H](O)C[C@@H](O)CC(=O)O)c(-c2ccc(F)cc2)c2ccccc21 the efficacy [1] was 14.5% and the outcome [2] was “inactive”.

In the case of O=C1N=C(O)CN1/N=C/c1ccc(-c2ccc([N+](=O)[O-])cc2)o1, the efficacy [1] is reported as 24% and the outcome [2] is reported as “inactive”.

In the case of CC(C)[N+](C)(CCOC(=O)C1c2ccccc2Oc2ccccc21)C(C)C, the efficacy [1] is reported as -23.3% and the outcome [2] is reported as “inactive”.

With Nc1cc(-c2ccncc2)c[nH]c1=O the efficacy [1] was 26.8% and the outcome [2] was “inactive”.

In the case of Nc1ccc(O)c(C(=O)O)c1, the efficacy [1] is reported as 18.3% and the outcome [2] is reported as “inactive”.

In the case of CC[C@@]1(O)C(=O)OCc2c1cc1n(c2=O)Cc2cc3c(CN(C)C)c(O)ccc3nc2-1, the AC50 [1] is reported as 31.6 µM (active) and the outcome [2] is reported as “inactive”.

With CC1=C(C(=O)O)N2C(=O)[C@@H](NC(=O)[C@H](N)c3ccccc3)[C@H]2SC1 the efficacy [1] was 11.4% and the outcome [2] was “inactive”.

For CC[C@]1(O)C[C@@H]2CN(CCc3c([nH]c4ccccc34)[C@@](C(=O)OC)(c3cc4c(cc3OC)N(C)[C@H]3[C@@](O)(C(=O)OC)[C@H](OC(C)=O)[C@]5(CC)C=CCN6CC[C@]43[C@@H]65)C2)C1, the efficacy [1] was -50.1% and 54.6% and the AC50 [2] was 0.0009 µM (active).

For NNCCc1ccccc1, the efficacy [1] was -18.8% and the outcome [2] was “inactive”.

In the case of CC12CC3CC(C)(C1)CC(N)(C3)C2, the efficacy [1] is reported as 58.3% and the outcome [2] is reported as “inactive”.

In the case of CCCCS(=O)(=O)N[C@@H](Cc1ccc(OCCCCC2CCNCC2)cc1)C(=O)O, the efficacy [1] is reported as 9.81% and the outcome [2] is reported as “inactive”.

In the case of CC[C@@]1(c2ccccc2)NC(=O)N(C)C1=O, the efficacy [1] is reported as -26.5% and the outcome [2] is reported as “inactive”.

For CC/C(=C(\c1ccccc1)c1ccc(OCCN(C)C)cc1)c1ccccc1, the efficacy [1] was -205% and the AC50 [2] was 1.12 µM (active).

In the case of COc1ccc(-c2cc(=S)ss2)cc1, the efficacy [1] is reported as -17.7% and the outcome [2] is reported as “inactive”.

For COc1c(C)c2c(c(O)c1C/C=C(\C)CCC(=O)O)C(=O)OC2, the efficacy [1] was 11.2% and the outcome [2] was “inactive”.
